An excerpt weighted towards active compounds, which were near 2.2% of everything screened.
EWS-Fli inh = EWS/Fli-driven NR0B1 reporter inhibitors, primary screen, A673 cells, NR0B1 luciferase, luminescence, MLPCN library. viability-normalised. inhibition, % at 12.6 µM. 350,000 compounds, 0.67% hits. AID 651661, 2012;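 active = mean inhibition of at least 50% after viability correction, with every replicate also passing that limit; inconclusive = mean reaches 50% but only one of two replicates passes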;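 note: firefly luciferase signal divided by Alamar Blue viability fluorescence both relative to DMSO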
PAX8 reporter = inhibitors of PAX8-driven TPO luciferase reporter, primary screen, RMG-I cells, single concentration | 360,000 compounds, 1.2% hits | AID 652154, 2013 | inhibition, % at 12.6 µM | SteadyGlo, 24 h;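 active = mean replicate inhibition at least 60% with every replicate also reaching 60%; inconclusive = only one of the two criteria is met; inactive = mean below 60% and not all replicates reaching 60%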;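 note: luciferase light reporting Pax8 driven TPO promoter activity; plate controls were median of neutral control wells for no effect and mitoxantrone controls for full effect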
TRPM1 prom inh = inhibitors of MITF-dependent TRPM1 promoter reporter, primary screen, cell-based, SK-MEL-5, single point, luciferase; SK-MEL-5 TRPM1 promoter luciferase, 24 h; inhibition, % at 12.5 µM; 330,000 compounds, 0.83% hits;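 active = mean inhibition across replicates of 60% or more, whatever share of single replicates reaches that level; inconclusive = some that reach 60%, reason not given; inactive = mean inhibition across replicates below 60%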
LGR2 inh = inhibitors of bursicon-induced LGR2 CRE-luciferase signal, primary screen, cell-based, HEK293, CRE-luciferase reporter, bursicon stimulation. Drosophila bursicon receptor LGR2 (rickets). bursicon-stimulated, 4 h. inhibition, % at 9.99 µM. 380,000 compounds, 0.35% hits. AID 720647, 2013;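 active = drop in luminescence signal, shown as inhibition above about 50% in the replicate tests, limit read from the data, passing the limit was not always enough; inconclusive = probably only some replicates passing the limit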;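 note: agonist challenge used bursicon conditioned medium at about half maximal strength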
EBV LMP1 NFkB = EBV LMP1-driven NF-kappaB luciferase reporter inhibitors, primary screen, cell-based, luminescence, single point. LMP1-induced NF-kappaB luciferase reporter cells. inhibition, % at 12.5 µM. 350,000 compounds, 0.69% hits. AID 504558, 2011; in the data active = inhibition above about 41%; inconclusive = no clear call, values can overlap the other calls;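 note: 0% = neutral control wells and 100% = reference inhibitor control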
Shn3 inh set2 = reduction of Shn3 3'UTR firefly luciferase signal, primary screen, Schnurri-3 inhibitor project, cell-based, Clone20 osteoblasts, set 2; inhibition, % at 12.5 µM; 360,000 compounds, 0.52% hits; Clone20 osteoblast Shn3 3'UTR firefly luciferase, 24 h;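 active = mean inhibition of at least 75% with every replicate also reaching 75%; inconclusive = mean inhibition at least 75% but some replicate below; inactive = mean inhibition below 75%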;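 note: 0% = median of neutral control wells and 100% = pilot-screen positive control compound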
Starred values were filed as active, the others as inactive; ? = inconclusive; . = no result given; ! = not confirmed by another sample.

SMILES	EWS-Fli inh	PAX8 reporter	TRPM1 prom inh	LGR2 inh	EBV LMP1 NFkB	Shn3 inh set2
COc1cc(N/N=C/c2ccc(N(C)C)cc2)ncn1	-3.0	5.0	20.0	73.8*	23.0	27.5
CC(=O)NC(c1cc(Cl)c2ccccc2c1O)C(C)C (stereo unspecified)	0.1	11.7	7.2	10.6	4.0	27.2
Cc1ccc(-c2nnc(NCc3nc4ccccc4[nH]3)c3ccccc23)cc1S(=O)(=O)N(C)C	26.6	34.7	20.0	58.2*	18.3	34.0
COc1ccc(/C=C/C(=O)N2CC(C)OC(C)C2)cc1OC (stereo unspecified)	7.2	9.7	2.4	1.6	-3.7	-7.2
CCC(=O)N(C)C[C@H]1Oc2ncc(-c3ccc(C(=O)N(C)C)cc3)cc2C(=O)N([C@H](C)CO)C[C@H]1C	-1.1	.	.	-6.7	.	.
O=C(c1ccc(Br)c([N+](=O)[O-])c1)N1CCN(Cc2ccccc2)CC1	18.9	2.1	14.5	0.4	-2.0	-116.2
COC(=O)[C@]1(CCS(=O)(=O)c2ccccc2)N=C(c2ccc(OCCCO)cc2)O[C@@H]1c1ccccc1CN=[N+]=[N-]	27.0	95.0*	.	.	.	.
CCOC(=O)/C(=C/c1ccc(OC(F)F)cc1)C1=Nn2c(nnc2-c2ccc(Cl)cc2)SC1	31.1	-26.9	94.9*	.	16.2	94.6*
CCC(=O)Nc1ccc2c(c1)C(=O)N(C)C[C@@H](OC)[C@@H](C)CN(C(=O)C1CCC1)[C@@H](C)CO2	-5.1	.	.	-7.9	.	.
COc1ccc2cc1Oc1ccc(cc1)C[C@H]1c3c(cc4c(c3Oc3cc5c(cc3OC)CCN(C)[C@@H]5C2)OCO4)CCN1C	16.1	2.2	62.7*	-5.4	-89.4	-30.0
COc1ccc(-c2cn(-c3ccc(Cl)cc3)c3[n+]2CCCCC3)cc1	9.1	39.9	21.1	-0.6	5.8	62.4
COc1ccc(-c2sc(Nc3ccccc3)n[n+]2-c2ccccc2)cc1Br	11.2	-5.6	-3.6	-62.5	3.7	10.2
Cc1ccccc1-c1ccc([C@@H]2[C@H](CO)N3CCCCN(S(=O)(=O)Cc4ccccc4)C[C@@H]23)cc1	57.0*	-24.0	.	0.4	.	.
C=CCOc1ccc(C(=O)/C=C2/C(=O)Nc3ccccc32)cc1	5.0	36.8	1.2	-0.4	0.8	-13.7
CN1CCN(C(=O)C[C@@H]2CC[C@H]3[C@@H](COC[C@@H](O)CN3C(=O)C3CCCC3)O2)CC1	-8.3	8.6	.	-1.7	.	.
O=S(=O)(O)CCS	-6.3	-1.9	0.5	-7.2	7.0	-17.1
CC(C)NC(=O)Nc1ccc2c(c1)C(=O)N([C@@H](C)CO)C[C@H](C)[C@@H](CN(C)S(=O)(=O)c1ccc(F)cc1)OCCCC[C@H](C)O2	0.2	10.0	.	4.1	.	.
CCC(=O)N1C[C@@H]2[C@H](c3ccccc31)[C@H](CO)N2CC1CCCC1	5.0	5.8	.	20.0	.	.
C[C@H]1CN([C@@H](C)CO)S(=O)(=O)c2ccc(Br)cc2O[C@@H]1CN(C)C(=O)C1CCC1	-2.1	.	.	15.3	.	.
O=C(CCc1ccccc1)c1ccc2c(c1)OCCCO2	.	.	-126.4	.	-26.1	-67.5
CCN1CCN(c2cc(N3CCN(C(=O)c4ccco4)CC3)c3c4c(onc24)-c2ccccc2C3=O)CC1	.	.	88.8*	.	-7.4	8.8
Cc1ccc(S(=O)(=O)N(C)C[C@@H]2Oc3ncc(-c4ccc(F)cc4)cc3C(=O)N([C@H](C)CO)C[C@@H]2C)cc1	5.0	.	.	6.8	.	.
CNC[C@@H]1Oc2ccc(NS(=O)(=O)c3ccc(OC)cc3)cc2CC(=O)N([C@@H](C)CO)C[C@@H]1C	-0.9	-13.0	.	0.2	.	.
O=S(=O)(Cc1ccccc1)NCC[C@@H]1CC[C@H](NS(=O)(=O)c2ccc(F)cc2)[C@H](CO)O1	.	.	.	9.6	.	.
CC1CN(c2cc(=O)n(-c3ccccc3)c(=O)[nH]2)CC(C)O1 (stereo unspecified)	-1.6	-12.9	6.2	4.8	60.6*	-36.6
SMILES	EWS-Fli inh	PAX8 reporter	TRPM1 prom inh	LGR2 inh	EBV LMP1 NFkB	Shn3 inh set2
CO[C@@H](CN(C)C(=O)Nc1ccc(Cl)cc1)[C@@H](C)CN(Cc1ccccc1Cl)[C@H](C)CO	9.8	.	.	11.0	.	.
COc1cccc(S(=O)(=O)N(C)C[C@@H]2Oc3cc(C4=CCCCC4)ccc3S(=O)(=O)N([C@@H](C)CO)C[C@H]2C)c1	-17.1	76.5*	.	4.4	.	.
CCCC(=O)N(Cc1cc(=O)[nH]c2ccccc12)c1ccc(OC)cc1	9.0	19.9	12.5	5.4	17.8	18.9
CC[N+](C)(C)Cc1ccccc1Br	-6.6	-10.6	0.3	8.9	82.9*	2.5
CCCN(CCC)C1=CC(=[N+]2CCCC2)CC(C)(C)C1	14.1	50.6	73.0*	-0.2	26.7	71.7
COc1ccc(OC)c(Nc2nc(N)nc(CCl)n2)c1	?	118.0*	2.7	22.1	6.4	8.4
COc1cc(C(=O)NCC(=O)N2CCN(S(=O)(=O)c3cc(C)ccc3C)CC2)cc(OC)c1OC	54.3*	3.5	16.8	15.9	0.0	-8.5
COc1ccc(C(=O)CCN2CCN(c3ccccc3F)CC2)cc1	4.0	77.7*	-0.5	-7.5	5.4	-2.3
CCC(=O)NC(c1ccccc1OC)c1ccc2cccnc2c1O (stereo unspecified)	.	.	66.0*	.	64.7*	89.4*
CCNC(=O)C[C@H]1CC[C@H](NC(=O)C2CC2)[C@H](CO)O1	1.3	-17.1	.	-6.6	.	.
CC1CCc2c(sc3nc(C(C)(C)C)nc(N4CCN(C(=O)CCl)CC4)c23)C1 (stereo unspecified)	68.7*	22.4	16.8	.	-16.5	24.2
NCCCS(=O)(=O)O	2.3	-14.9	-1.6	8.0	53.9*!	-19.0
C[C@H](CO)N1C[C@H](C)[C@@H](CN(C)Cc2ccccc2)OCCCC[C@H](C)Oc2ccc(NS(=O)(=O)c3ccc(F)cc3)cc2C1=O	3.3	-18.4	.	3.3	.	.
CCN1CCN(Cc2ccc(NC(=O)c3ccc(C)c(NC(=O)c4c[nH]c5cc(C(F)(F)F)ccc5c4=O)c3)cc2C(F)(F)F)CC1	63.3*!	79.8*	103.1*	?	63.3*!	98.9*!
CN1CCCN(c2ncnc3scc(-c4ccc(F)cc4)c23)CC1	-0.4	-5.5	-12.4	8.3	1.8	1.6
C[C@H](CO)N1C[C@H](C)[C@H](CN(C)C(=O)NC2CCCCC2)Oc2cc(C#Cc3cccc(F)c3)ccc2S1(=O)=O	29.3	83.5*	.	37.8	.	.
Cc1noc(C)c1NC(=O)NCC[C@@H]1CC[C@@H](NC(=O)c2ccncc2)[C@@H](CO)O1	-7.0	-2.8	.	-3.0	.	.
C[C@H](CO)N1C[C@H](C)[C@@H](CN(C)S(C)(=O)=O)OCCCC[C@H](C)Oc2ccc(NC(=O)Nc3ccccc3)cc2C1=O	-12.0	8.3	.	-4.5	.	.
COc1cc(-c2noc(C)c2/C=C/c2cccc([N+](=O)[O-])c2)cc(OC)c1OC	54.2*	58.6	12.9	22.4	27.9	41.3
COc1ccccc1Nc1nc(N)nc(CCl)n1	57.2*	105.4*	9.3	11.8	-5.8	-12.9

Bioassay records (PubChem)
